Hits are enriched below; roughly 19% of the tested compounds scored in any of these assays.
DT40 TDP1 CPT – growth inhibition of DT40 Tdp1-/-;hTDP1 cells with camptothecin (screen for TDP1 inhibitors) | chicken DT40 Tdp1-/-;hTDP1 cells + 20 nM CPT, ATP luminescence, 48 h | Potency, µM (series often up to 46.2 µM), hits mostly inhibitors | 12% of 420,000 active | AID 686979; further: nearly all actives have a fitted effect of over 55% in size
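Chicken DT40 Tdp1-/- cells complemented with human TDP1, 400 cells/well, exposed to compounds plus 20 nM camptothecin for at least 48 h at 37 C; viability read as ATP content by CellTiter-Glo luminescence.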
HT1080NT lethal – kills 2HG-producing HT-1080-NT fibrosarcoma cells. 1.6% of 360,000 active. HT-1080-NT fibrosarcoma viability, CellTiter-Glo ATP luminescence, 48 h. Potency, µM (doses to about 46.1 µM), hits mostly cytotoxic;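 further: NT is the 2HG producing partner of a matched IDH1 knockdown line; nearly all actives have a fitted effect of over 55% in size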
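Read-out is CellTiter-Glo luminescence after 10 minutes at room temperature, following 48 hours' compound treatment of HT-1080-NT cells (750 cells/well, RPMI, 5% FBS, 37 degrees C).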
KB-V1 cytotox – kills drug-selected multidrug resistant KB-V1 cells; KB-V1 MDR cells viability, CellTiter-Glo, 72 h; Potency, µM (series often up to 46.1 µM), hits mostly cytotoxic; 3.4% of 400,000 active; AID 1347076; further: nearly all actives have a fitted effect of over 60% in size
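Readout: CellTiter-Glo luminescence, 10 min after addition. Cells: KB-V1 MDR subline, 72 h at 37 degrees C with compound. Analysis: corrected, normalized data fitted to concentration-effect curves.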
KB-3-1 cytotox – kills parental KB-3-1 adenocarcinoma cells. KB-3-1 viability, CellTiter-Glo ATP luminescence, 72 h. Potency, µM (top dose mostly 46.1 µM), actives largely listed as cytotoxic. 1.4% of 400,000 active; further: nearly all actives have a fitted effect of over 60% in size
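Luminescent ATP read-out (CellTiter-Glo) measures survival of drug-naive KB-3-1 cells after 72 h compound exposure at 37 °C. Titration series was screened from lowest to highest concentration, with DMSO vehicle plates as background controls.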
HT1080 IDH1KD tx – kills HT-1080 cells with IDH1 knockdown; HT-1080 IDH1 knockdown viability, ATP luminescence, 48 h; Potency, µM (highest dose often 46.1 µM), hits mostly cytotoxic; 2% of 360,000 active; AID 686971
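In this qHTS, HT-1080 cells depleted of IDH1 are exposed for 48 h at 37 °C to compound titrations. Toxicity is scored from CellTiter-Glo luminescence, with DMSO as full viability and medium alone as none.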
TDP1 cell noCPT – qHTS for Inhibitors of human tyrosyl-DNA phosphodiesterase 1 (TDP1): qHTS in cells in absence of CPT; DT40 Tdp1-/- hTDP1 cells, no CPT, ATP luminescence, 48 h; Potency, µM (series often up to 46.2 µM), most hits filed as inhibitors; 15% of 420,000 active; AID 686978, 2013; further: nearly all actives have a fitted effect of over 55% in size
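Growth kinetics read by CellTiter-Glo luminescence after ≥48 hr at 37 °C. Cells: DT40 Tdp1-/- stably carrying human TDP1, 400 per well, compound exposure in the absence of CPT (DMSO vehicle).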
A number is an active result; - = inactive; ? = inconclusive; . = no result shown; [ ] = another dose, or the depositor's remark. The call rests on the fitted dose curve; in most records, active means well fitted curve in the direction sought with a large enough effect; inconclusive means small, poorly fitted or top-dose-only effect, or another doubt; inactive means no such curve, though single readings can be large; an effect the other way counts as inactive or inconclusive.

SMILES	DT40 TDP1 CPT	HT1080NT lethal	KB-V1 cytotox	KB-3-1 cytotox	HT1080 IDH1KD tx	TDP1 cell noCPT
COCCN(CCOC)Cc1cc(=O)oc2cc(C)c(Cl)cc12	-	-	-	-	-	?
CC[C@]1(C(=O)OC)[C@H]2C(=O)N(C)C(=O)[C@H]2[C@H]2CN=C(SCc3ccc(C(=O)OC)cc3)N21	?	-	-	-	-	-
CC(C)=CCSc1nnc(CCNC(=O)OC(C)(C)C)o1	-	-	21µM	-	-	-
CCOc1ccc(NC(=O)CSc2n[nH]c(=O)n2-c2ccccc2)cc1	-	-	-	-	-	-
COc1ccc(S(=O)(=O)N2CCN(C3Cc4ccccc4C3)CC2)cc1	-	-	21µM	-	-	?
CCN1C(=O)C(CC(=O)Nc2ccc(F)cc2)N(CCc2ccc(OC)cc2)C1=S (centres undefined)	-	-	-	-	-	?
COC(=O)c1ccc(-c2cc(CC3(C(=O)OC)CCN(C(=O)OC(C)(C)C)CC3)on2)cc1	23µM	-	-	-	-	?
Cc1ccccc1OCc1ccc(-c2nc(C#N)c(NCc3cccnc3)o2)o1	15µM	.	?	?	.	21µM
CN(C(=O)c1cc2c(=O)n3ccccc3nc2n1C)c1ccccc1	11.6µM	.	.	.	.	?
COc1ccc(NC(=O)c2cc(-c3cc(F)ccc3OC)n[nH]2)cc1OC	20.6µM	?	-	-	?	23.1µM
Nc1ncnc2c1ncn2[C@@H]1O[C@H](C(=O)NS(=O)(=O)c2ccccc2[N+](=O)[O-])[C@@H](O)[C@H]1O	?	-	-	-	-	?
Cc1nn(-c2ccccc2)nc1C(=O)c1c(C)[nH]n(-c2ccccc2)c1=O	5.2µM	-	21µM	16µM	-	3.7µM
CCn1c(SCc2ccc(F)cc2Cl)nc(=O)c2c(C(=O)OC)cc(C3CC3)nc21	16µM	.	-	-	.	18µM
Cc1cccc(NC(=O)NNC(=O)c2cc(-c3ccccc3Cl)nc3ccccc23)c1	?	?	-	-	?	?
Cn1c(=O)[nH]c(=O)c2c1nc(N1CCOCC1)n2CCc1ccccc1	-	-	-	-	-	-
C[C@@H]1C=C(C(=O)N2CCOCC2)O[C@H](OCc2ccc(CO)cc2)C1	-	-	-	-	-	-
COc1ccc(NC(=O)c2nn(C)c(=O)c3ccccc23)cc1S(=O)(=O)Nc1ccccc1Cl	?	-	-	-	-	?
COCC(=O)OC/C(O)=C(\C#N)c1nc2ccccc2[nH]1	2.9µM	-	-	?	-	2.6µM
CCOC(=O)c1cc2c(=O)n3ccccc3nc2n(CC2CCCO2)c1=NC(=O)c1ccc(OC)cc1OC (centres undefined)	?	.	-	-	.	16µM
CCOC(=O)N1CCC(NC(=O)c2cc3c(C)nc4ccccc4c3o2)CC1	9.2µM	-	?	-	-	21µM
O=C(N/N=C/c1ccncc1)c1cc(C2CC2)nc2ccccc12	-	-	-	-	-	?
CC1CCCN(Cc2nc3c(c(=O)n(C)c(=O)n3C)n2Cc2ccc(Cl)cc2Cl)C1 (centres undefined)	-	.	-	-	.	-
Cc1cccc(C)c1NC(=O)C1c2ccccc2OCC(=O)N1CCc1c[nH]c2ccccc12 (centres undefined)	-	-	-	-	-	-
CCC(=O)N1CCCc2cc(S(=O)(=O)N3CCN(c4ccccn4)CC3)ccc21	?	-	?	-	-	21µM
Cc1ccc(NC(=O)CN(C)C(=O)C(c2ccccc2)c2ccccc2)cc1	?	-	.	.	-	?
SMILES	DT40 TDP1 CPT	HT1080NT lethal	KB-V1 cytotox	KB-3-1 cytotox	HT1080 IDH1KD tx	TDP1 cell noCPT
CCCNc1nc(N2CCCC2)nc(N2CCCC2)n1	?	?	?	-	?	13µM
COc1ccc(OC)c(C(=O)CSc2nccc(-c3ccc(Br)cc3)n2)c1	?	?	?	-	-	29.1µM
CCOc1cc(CNC(=O)Cn2c(-c3cccs3)cc3cc(F)ccc32)ccc1OC	?	.	11.6µM	-	.	?
COc1ccc(NC(=O)c2cc(C3CCCCN3C(=O)OCCF)on2)c(C)c1 (centres undefined)	?	-	-	-	-	?
O=C1N=C(N2CCOCC2)S/C1=C\c1ccc(-c2ccccc2Cl)o1	-	-	-	-	-	?
COc1cccc(NC(=O)Nc2ccc(C)c(Cl)c2)c1	?	-	-	-	-	?
Cc1cc(C)c2nc(NNC(=O)c3ccc(S(=O)(=O)N4CC(C)CC(C)C4)cc3)sc2c1 (centres undefined)	5.8µM	?	-	-	11.6µM	5.8µM
CCCSc1ncc(Cl)c(C(=O)NCc2ccc(C)cc2)n1	-	.	.	.	.	-
Nc1ncnc2c1ncn2[C@@H]1O[C@H](C(=O)NC2CC2)[C@@H](O)[C@H]1O	-	.	.	.	.	-
CC(=O)c1ccc2ccccc2c1OC(=O)c1ccncc1	?	-	-	-	-	26µM
O=C(NCCc1ccccc1)c1nc2nc(-c3cccs3)cc(C(F)(F)F)n2n1	21µM	-	?	-	-	29µM
COc1ccccc1CNS(=O)(=O)c1c(C(=O)N2CCC(C)CC2)c(C)n(C)c1C	-	.	.	.	.	-
OC1CCC(NC(=S)Nc2ccc(SC(F)F)cc2)CC1 (centres undefined)	?	-	-	-	-	?
Brc1ccc(-c2cnco2)cc1	-	-	-	-	-	-
CCc1noc(C)c1C(=O)Nc1cc(Cl)ccc1N1CCCC1	?	-	?	-	-	18µM
O=C(NC1CC(=O)N(c2ccc(F)cc2)C1)c1ccc2c(c1)OCO2 (centres undefined)	-	.	.	.	.	-
CCOc1ccc(NC(=O)CC(c2ccccc2)c2ccc(F)cc2)cc1 (centres undefined)	-	-	18.4µM	-	-	14.6µM
C[C@@H]1CC[C@H](Cc2ccc(-n3cccc3)cc2)N1C(=O)OC(C)(C)C	?	-	-	-	-	18.4µM
CC1CN(S(=O)(=O)c2ccc(C(=O)Nc3nnc(-c4ccco4)o3)cc2)CC(C)O1 (centres undefined)	23µM	-	?	?	-	?
COc1ncc2nc(-c3cccs3)c(=O)n(C)c2n1	-	.	.	.	.	-
O=c1c(-c2cccc(F)c2)nc2cncnc2n1Cc1ccccc1	?	.	.	.	.	16.4µM
Cc1cc(NC(=O)c2cc([N+](=O)[O-])ccc2Cl)no1	?	?	?	-	?	16µM
O=C(Nc1ccc(O)cc1)c1ccc(C(=O)c2ccccc2)o1	25µM	-	-	-	-	20µM
CCn1nc(C)c(CN2CCc3c([nH]c4ccccc34)C2c2ccc(F)c(OC)c2)c1C (centres undefined)	29µM	-	?	?	-	12µM
